Pf growth 48h: inhibits P. falciparum growth in the first generation, 48 h. P. falciparum luciferase growth in erythrocytes, 48 h. Potency, µM (titrated, usually from 28.7 µM), for the others: top-dose activity change, negative = inhibition, hits mostly inhibitors. 5.9% of 310,000 active. AID 504832
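Luminescence readout; reporter = integrated firefly luciferase in P. falciparum. RBC culture at 2% hematocrit, 0.1% parasitemia final, 37 C/5% CO2; decreased signal taken as growth inhibition.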
Vaccinia mCherry: inhibitors of vaccinia virus infection (mCherry reporter signal) | AID 720579 | Vaccinia virus mCherry reporter infection, fluorescence | 0.63% of 310,000 active | Potency, µM (top dose mostly 36.5 µM), for the others: top-dose activity change, negative = inhibition, actives largely listed as inhibitors; calls by dose curve; tested in A549 cells; note: nearly all actives have a fitted effect of over 35% in size
AMA1-RON2 inh: disrupts binding of P. falciparum AMA1 to RON2. AlphaScreen AMA1-biotinylated RON2 peptide binding. Potency, µM (titrated, usually from 58.2 µM), for inactives: top-dose activity change, negative = inhibition, actives largely listed as inhibitors. 0.2% of 360,000 active. AID 720542;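 note: 0% = vehicle wells and -100% = peptide control; nearly all actives have a fitted effect of over 45% in size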
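AMA1 (3D7) with his tag at 25 nM final met compounds first, then biotinylated RON2 peptide at 25 nM; detection used donor plus acceptor beads, 10 µg/mL apiece, read by AlphaScreen after 30 min at room temperature.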
VACV Venus inh: inhibitors of vaccinia virus (Venus reporter). Vaccinia virus Venus reporter expression, fluorescence. AID 720580. 0.46% of 330,000 active. Potency, µM (doses to about 36.5 µM), for inactives: at the highest dose activity change, negative = inhibition, hits mostly inhibitors; calls by dose curve; tested in A549 cells; note: nearly all actives have a fitted effect of over 30% in size
Pf growth 96h: P. falciparum growth inhibition at 96 hour, primary screen for plastid delayed-death inhibitors. P. falciparum luciferase reporter growth, 96 h. Potency, µM (titrated, usually from 28.7 µM), for inactives: at the highest dose activity change, negative = inhibition, actives largely listed as inhibitors. 6.9% of 320,000 active
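Delayed-death screen, second-generation endpoint: infected erythrocytes, 2% hematocrit, 0.05% parasitemia final; 96 hours at 37 C, 5% CO2; luciferase detection reagent; luminescence decrease equals reduced growth.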
Numbers without * were called inactive; i = inactive; ? = inconclusive; . = not tested or not shown; [ ] = remark or other dose. Compounds with a hit are over-represented: about 8.7% of the library has one in this group of screens. Unless noted, calls come from the whole dose curve; as a rule, active = well fitted curve in the direction sought with a large enough effect; inconclusive = small, poorly fitted or top-dose-only effect, or another doubt; inactive = no such curve, though single readings can be large; an effect the other way counts as inactive or inconclusive. Unless noted, % is set by controls: 0 for no effect and ±100 for the full control effect; potency is the fitted concentration of half-maximal effect.

SMILES	Pf growth 48h	Vaccinia mCherry	AMA1-RON2 inh	VACV Venus inh	Pf growth 96h
COc1ccc(C(=S)Nc2ccc(C)cc2)cc1	120%	i	-23%	-1%	i
CC(C)(C)c1ccc(C2=CSC3=NCCN23)cc1	?	-18%	-3%	-15%	0.26µM*
COc1ccccc1-n1c(SCC(=O)Nc2ccc(NC(C)=O)cc2)nc2c([nH]c3ccccc32)c1=O	-54%	i	-16%	-20%	13µM*
COc1cccc(/C=C2\SC(=S)N(CCC(=O)NCCc3ccc(O)cc3)C2=O)c1	?	11µM*	-8%	?	?
Cc1ccc(S(=O)(=O)N(C)C)cc1NC(=O)c1cc(C(C)(C)C)nn1Cc1ccccc1	?	.	0%	.	7.4µM*
C[n+]1c(-c2ccccc2)cc(-c2ccc(O)cc2)cc1-c1ccccc1	?	-14%	0%	23%	2.1µM*
CCOC(=O)Nc1cc(C)ccc1OC	-20%	-5%	18%	-12%	-3%
COc1cccc(NC(=O)Cn2c(=O)n(-c3ccc(Cl)cc3)c(=O)c3oc4ccccc4c32)c1	.	-20%	.	-21%	.
COc1ccc2c(=O)c(OC)c(-c3ccccc3)oc2c1	.	i	.	0%	.
CC(=O)Nc1cc2c(ccc3ccccc32)oc1=O	4%	13%	-1%	-3%	0%
O=C(NN1C(=O)/C(=C/C=C/c2ccco2)SC1=S)c1ccncc1	-62%	-10%	5.6µM*	18%	14%
COc1c(O)c(=O)n2c3ccccc3c3ccnc1c32	10µM*	4%	1%	-1%	?
COc1ccc(CCNC(=O)C23CN(Cc4ccccc4)CC2C(c2cccc([N+](=O)[O-])c2)=NO3)cc1 (configuration not stated)	?	-27%	?	-13%	?
CN(Cc1ccccc1)c1ccc(C=O)cc1	.	-4%	.	0%	.
Cc1ccc2occ(CN3CC4CC(C3)c3cccc(=O)n3C4)c(=O)c2c1 (configuration not stated)	11%	-15%	13%	-9%	-10%
O=C(Nc1cccc(O)c1)c1ccc2c(c1)C(=O)N(Cc1ccco1)C2=O	-6%	-8%	-6%	-12%	9.3µM*
CN(C)c1ccc(/C=C(\C#N)c2nc(-c3ccc(Cl)c(Cl)c3)cs2)cc1	.	-9%	.	3%	.
CCc1ccccc1NC(=O)Cn1nc(-c2cc(C)ccc2C)c2c(c1=O)CCCC2	.	-13%	.	-13%	.
Cn1c(=O)c(C(=S)NC(=O)C2CC2)c(N)n(Cc2ccccc2)c1=O	9.3µM*	.	.	.	31%
Cc1ccc(C(=O)NCc2ccc(N(C)C)cc2)cc1NC(=O)c1nsc2ccccc12	.	-14%	.	-16%	.
O=[N+]([O-])c1ccc(-c2ccc(/C=N/Nc3nc(N4CCCC4)nc(N4CCCC4)n3)o2)cc1	?	i	-10%	-1%	?
O=S(=O)(c1ccccc1F)N1CCN(C(=S)NCc2ccccc2)CC1	3.7µM*	8%	-6%	-2%	2.6µM*
COc1ccc(-n2c(/C=C/c3ccc(O)c(OC)c3)nc3ccccc3c2=O)cc1	?	.	12%	.	2%
CCOC(=O)[C@@H]1[C@H]2COc3ccc(Br)cc3[C@@H]2N2C(=O)N(c3cccc(C)c3)C(=O)[C@]12C	-12%	-5%	0%	-24%	?
O=S1(=O)CCN2C(c3cccc4ccccc34)=CSC2=N1	-12%	-3%	7%	-8%	-47%[5.75 µM]
SMILES	Pf growth 48h	Vaccinia mCherry	AMA1-RON2 inh	VACV Venus inh	Pf growth 96h
CCOC(=O)C1=CN(CC2CCCO2)C=C(C(=O)OCC)C1c1ccccc1C(F)(F)F (configuration not stated)	8.3µM*	i	43%	-11%	?
CC(C)CN(C(=O)/C=C/c1nc2ccccc2s1)C1CCS(=O)(=O)C1 (configuration not stated)	?	-19%	16%	-10%	7.4µM*
OCc1ccccc1Cn1ccnc1	.	i	-6%	2%	.
Cc1ccc(Cn2cc(S(=O)(=O)c3ccccc3)c(=O)c3cc(F)c(N4CCOCC4)cc32)cc1	.	-2%	.	-6%	.
O=C(CCN1CCOCC1)Nc1c(-c2ccccc2)c2cc(Br)ccc2[nH]c1=O	?	-6%	-1%	-23%	?
Cc1cccc(-c2noc(-c3ccc(NCc4cccnc4)c([N+](=O)[O-])c3)n2)c1	.	-11%	.	-8%	.
Cc1ccc(C(C(=O)NCc2ccco2)N(CCc2ccccc2)C(=O)Cn2nnc3ccccc32)o1 (configuration not stated)	13µM*	.	5%	-21%	.
O=C(NC1CCSc2ccccc21)c1cccc(Cl)c1 (configuration not stated)	?	i	-8%	-3%	15µM*
COc1ccc2ccccc2c1CNCCc1ccccc1	10µM*	.	2%	.	4%
CCCOc1ccccc1C(=O)N1CCCCC1CCN1CCCCC1 (configuration not stated)	.	-15%[7.34 µM]	.	-5%[7.34 µM]	.
CCCCCCN1C2=NCCN2c2ccccc21	15µM*	.	-3%	.	.
Clc1ccc(-c2cnc3n2CCCCC3)cc1	-21%	-7%	-29%	-16%	-14%
CCCC1S/C(=N/N=C/c2ccc(C)cc2)N(Cc2ccc(OC)cc2)C1=O (configuration not stated)	4.1µM*	.	-4%	.	10µM*
CC(=O)NC1C(=O)N(CCN2CCOCC2)c2ccc(C)cc21 (configuration not stated)	3%	i	32µM*	7%	?
CCOc1ccccc1NC(=O)C(=O)N/N=C/c1cc(Br)ccc1O	2.3µM*	?	7%	-20%	-26%
CC(C1CCN(Cc2nc(C3CC3)no2)CC1)N1CCOCC1 (configuration not stated)	8%	.	7%	.	13µM*
O=C(CSc1cn(CCNC(=O)c2c(F)cccc2F)c2ccccc12)Nc1ccccc1F	.	0%	.	3%	.
COC(=O)Cc1c(C)c2cc3c(c(C)c2oc1=O)OCN(CCc1ccc(OC)cc1)C3	.	-15%	.	-6%	.
CS(=O)(=O)N(CC(=O)Nc1ccccc1C(=O)N1CCOCC1)c1ccccc1	0%	.	0%	-17%	26%
COCCn1c(SCc2cccnc2)nnc1-c1ccco1	23%	0%	?	11%	9.3µM*
CC(=O)c1cccc(N(CC(=O)NCCc2ccccc2)C(=O)c2csnn2)c1	7%	-24%	-1%	-3%	-8%
COc1cc2c(cc1OC)C1O[C@](c3ccsc3)(C2)Oc2cc(-c3ccccc3)oc(=O)c21	?	.	.	.	1.5µM*

Bioassay records from PubChem BioAssay.
